Holding throughout (test): DAPPL (digital affinity profiling via proximity ligation, sequencing); 10 mM Tris-HCl pH 7.5, 50 mM NaCl, 1 mM DTT, 4% glycerol, room temperature, 30 min; GST-TFs on glutathione beads, 16-mer random dsDNA library, 0.1% formaldehyde crosslink after washing; high values mean tight binding
One test deals with T1, FLI1 (Homo sapiens, UniProt Q01543 1-452).
T1 sequence: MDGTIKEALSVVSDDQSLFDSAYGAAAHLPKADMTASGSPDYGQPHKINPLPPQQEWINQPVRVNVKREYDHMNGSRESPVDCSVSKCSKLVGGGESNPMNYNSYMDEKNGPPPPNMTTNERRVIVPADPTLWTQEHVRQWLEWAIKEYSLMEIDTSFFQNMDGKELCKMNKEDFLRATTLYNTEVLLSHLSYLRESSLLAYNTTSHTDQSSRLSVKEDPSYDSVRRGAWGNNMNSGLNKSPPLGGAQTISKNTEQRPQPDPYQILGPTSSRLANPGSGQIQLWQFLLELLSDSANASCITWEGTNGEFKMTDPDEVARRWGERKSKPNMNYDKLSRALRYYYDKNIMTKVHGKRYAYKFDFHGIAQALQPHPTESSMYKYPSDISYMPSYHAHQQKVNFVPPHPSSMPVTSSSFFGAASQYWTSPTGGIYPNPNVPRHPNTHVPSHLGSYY
To be noted: protein: recombinant; tags: N-terminal GST; dsDNA, one strand shown. The method, boiled down:
(§1)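 Beads coated with glutathione captured GST-fused human transcription factors that had been expressed in yeast, and the factors were then given DNA barcodes and pooled with a tag-only sample. The pools were incubated with 200 nmole of a random double-stranded 16-mer DNA library in Tris/NaCl/DTT/glycerol buffer for 30 min at room temperature, washed, crosslinked with 0.1% formaldehyde and proximity-ligated with BsaI/T4 ligase at 37 °C for 1 h. PCR amplification and Illumina NextSeq500 sequencing came last. Binding signal is each hexamer's read frequency for a factor divided by its frequency for the tag-only sample.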

Another test has as its target T2, ELK1 (Homo sapiens, UniProt P19419 1-428).
T2 sequence: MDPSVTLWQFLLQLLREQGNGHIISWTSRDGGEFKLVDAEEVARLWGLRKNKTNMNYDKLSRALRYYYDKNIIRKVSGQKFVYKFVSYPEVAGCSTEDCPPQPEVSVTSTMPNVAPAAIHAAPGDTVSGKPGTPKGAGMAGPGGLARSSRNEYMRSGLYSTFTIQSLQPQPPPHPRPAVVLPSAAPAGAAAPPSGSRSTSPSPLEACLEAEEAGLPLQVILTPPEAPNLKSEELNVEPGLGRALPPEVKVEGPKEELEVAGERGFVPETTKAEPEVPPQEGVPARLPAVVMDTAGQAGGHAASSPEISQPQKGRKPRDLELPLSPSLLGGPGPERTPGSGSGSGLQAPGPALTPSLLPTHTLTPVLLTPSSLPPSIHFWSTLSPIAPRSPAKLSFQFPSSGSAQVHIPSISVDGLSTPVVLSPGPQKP
To be noted: protein: recombinant; tags: N-terminal GST; dsDNA, one strand shown. In outline: as §1

For a further test, the target named is T3, GABPA (Homo sapiens, UniProt Q06546 1-454).
T3 sequence: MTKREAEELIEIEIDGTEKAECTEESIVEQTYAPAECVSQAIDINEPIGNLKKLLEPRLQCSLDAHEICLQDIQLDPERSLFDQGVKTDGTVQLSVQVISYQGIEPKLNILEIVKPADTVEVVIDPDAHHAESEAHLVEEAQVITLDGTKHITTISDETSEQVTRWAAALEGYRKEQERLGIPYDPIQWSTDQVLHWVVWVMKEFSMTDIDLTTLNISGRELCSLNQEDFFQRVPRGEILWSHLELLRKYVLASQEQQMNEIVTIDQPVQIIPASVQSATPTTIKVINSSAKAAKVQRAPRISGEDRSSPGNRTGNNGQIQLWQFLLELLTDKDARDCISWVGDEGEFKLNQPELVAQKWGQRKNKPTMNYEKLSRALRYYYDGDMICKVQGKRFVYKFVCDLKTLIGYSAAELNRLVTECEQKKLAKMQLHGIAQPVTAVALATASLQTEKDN
Particulars: protein: recombinant; tags: N-terminal GST; dsDNA, one strand shown. The method, boiled down: as §1

The next test addresses ELF1 (Homo sapiens, UniProt P32519 1-619). Particulars: protein: recombinant; tags: N-terminal GST; dsDNA, one strand shown. In outline: as §1
In another test the target is SPIB (Homo sapiens, UniProt Q01892 1-262). Particulars: protein: recombinant; tags: N-terminal GST; dsDNA, one strand shown. The method, boiled down:
as §1

The target of another test is T4, FEV (Homo sapiens, UniProt Q99581 1-238).
T4 sequence: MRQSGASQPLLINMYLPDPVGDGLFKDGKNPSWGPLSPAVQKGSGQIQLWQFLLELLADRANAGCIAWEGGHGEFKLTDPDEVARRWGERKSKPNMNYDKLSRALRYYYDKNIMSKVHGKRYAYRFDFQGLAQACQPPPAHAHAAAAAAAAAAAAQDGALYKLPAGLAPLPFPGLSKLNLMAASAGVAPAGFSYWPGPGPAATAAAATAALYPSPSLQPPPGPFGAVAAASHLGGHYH
Particulars: protein: recombinant; tags: N-terminal GST; dsDNA, one strand shown. The method, boiled down: as §1

For another test, the target named is ETV5 (Homo sapiens, UniProt P41161 1-510). To be noted: protein: recombinant; tags: N-terminal GST; dsDNA, one strand shown. In outline: as §1
In a further test the target is HSF1 (Homo sapiens, UniProt Q00613 1-529). To be noted: protein: recombinant; tags: N-terminal GST; chain copies: 3; dsDNA, one strand shown. In outline:
as §1

A further test addresses T5, SPIC (Homo sapiens, UniProt Q8N5J4 1-248).
T5 sequence: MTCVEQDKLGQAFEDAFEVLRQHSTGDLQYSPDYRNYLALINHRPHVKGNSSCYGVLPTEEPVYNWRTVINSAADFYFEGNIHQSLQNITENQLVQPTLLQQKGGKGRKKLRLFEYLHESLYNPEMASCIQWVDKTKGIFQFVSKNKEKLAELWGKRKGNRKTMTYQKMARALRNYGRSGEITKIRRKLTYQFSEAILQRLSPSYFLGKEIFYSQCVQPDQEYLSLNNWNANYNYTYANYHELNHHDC
To be noted: protein: recombinant; tags: N-terminal GST; dsDNA, one strand shown. The method, boiled down: as §1

For the next test, the target named is T6, ELK4 (Homo sapiens, UniProt P28324-2 1-405).
T6 sequence: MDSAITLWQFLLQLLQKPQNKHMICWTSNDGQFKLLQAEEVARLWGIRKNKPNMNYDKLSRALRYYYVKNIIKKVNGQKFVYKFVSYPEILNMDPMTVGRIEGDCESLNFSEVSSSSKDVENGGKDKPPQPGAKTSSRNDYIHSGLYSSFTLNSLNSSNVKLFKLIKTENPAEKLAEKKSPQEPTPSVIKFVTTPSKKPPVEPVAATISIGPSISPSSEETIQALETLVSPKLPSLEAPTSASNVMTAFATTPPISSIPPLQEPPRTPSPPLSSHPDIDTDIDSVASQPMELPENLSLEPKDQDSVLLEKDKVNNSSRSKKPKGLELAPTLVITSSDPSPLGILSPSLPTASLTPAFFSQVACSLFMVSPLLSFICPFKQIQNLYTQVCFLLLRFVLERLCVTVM
Particulars: protein: recombinant; tags: N-terminal GST; dsDNA, one strand shown. The method, boiled down:
as §1

For the next test, the target named is T7, ELF3 (Homo sapiens, UniProt P78545 1-371).
T7 sequence: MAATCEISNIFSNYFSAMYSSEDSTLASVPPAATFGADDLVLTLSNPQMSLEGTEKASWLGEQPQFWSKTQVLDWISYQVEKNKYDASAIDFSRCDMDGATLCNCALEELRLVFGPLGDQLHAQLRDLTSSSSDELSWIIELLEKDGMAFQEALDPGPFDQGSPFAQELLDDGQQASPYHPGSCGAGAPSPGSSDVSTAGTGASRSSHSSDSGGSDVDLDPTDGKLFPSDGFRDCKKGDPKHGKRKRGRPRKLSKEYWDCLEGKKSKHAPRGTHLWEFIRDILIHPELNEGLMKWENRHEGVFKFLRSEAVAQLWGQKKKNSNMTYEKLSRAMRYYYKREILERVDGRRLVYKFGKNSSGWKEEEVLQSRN
Particulars: protein: recombinant; tags: N-terminal GST; dsDNA, one strand shown. The method, boiled down: as §1

The next test concerns the target CRX (Homo sapiens, UniProt O43186 1-299). To be noted: protein: recombinant; tags: N-terminal GST; dsDNA, one strand shown. The method, boiled down:
as §1

A further test deals with ETV1 (Homo sapiens, UniProt P50549 1-477). Particulars: protein: recombinant; tags: N-terminal GST; dsDNA, one strand shown. The method, boiled down: as §1
Sequence of ETV1 (P50549 whole entry): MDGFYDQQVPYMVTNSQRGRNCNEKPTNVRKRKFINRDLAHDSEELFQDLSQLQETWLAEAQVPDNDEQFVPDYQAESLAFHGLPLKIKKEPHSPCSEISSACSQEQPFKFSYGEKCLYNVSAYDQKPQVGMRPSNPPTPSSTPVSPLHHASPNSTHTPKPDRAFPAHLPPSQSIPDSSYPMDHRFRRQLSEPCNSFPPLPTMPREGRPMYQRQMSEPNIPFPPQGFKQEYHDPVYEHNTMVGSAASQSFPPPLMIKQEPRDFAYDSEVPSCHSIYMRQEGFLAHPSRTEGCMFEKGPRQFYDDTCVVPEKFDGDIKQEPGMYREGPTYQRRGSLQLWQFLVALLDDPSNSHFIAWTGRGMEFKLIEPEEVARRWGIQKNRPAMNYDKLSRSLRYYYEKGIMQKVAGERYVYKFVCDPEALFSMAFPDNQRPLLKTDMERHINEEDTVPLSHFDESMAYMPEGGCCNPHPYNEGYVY

Sequence of ELF1 (P32519 whole entry): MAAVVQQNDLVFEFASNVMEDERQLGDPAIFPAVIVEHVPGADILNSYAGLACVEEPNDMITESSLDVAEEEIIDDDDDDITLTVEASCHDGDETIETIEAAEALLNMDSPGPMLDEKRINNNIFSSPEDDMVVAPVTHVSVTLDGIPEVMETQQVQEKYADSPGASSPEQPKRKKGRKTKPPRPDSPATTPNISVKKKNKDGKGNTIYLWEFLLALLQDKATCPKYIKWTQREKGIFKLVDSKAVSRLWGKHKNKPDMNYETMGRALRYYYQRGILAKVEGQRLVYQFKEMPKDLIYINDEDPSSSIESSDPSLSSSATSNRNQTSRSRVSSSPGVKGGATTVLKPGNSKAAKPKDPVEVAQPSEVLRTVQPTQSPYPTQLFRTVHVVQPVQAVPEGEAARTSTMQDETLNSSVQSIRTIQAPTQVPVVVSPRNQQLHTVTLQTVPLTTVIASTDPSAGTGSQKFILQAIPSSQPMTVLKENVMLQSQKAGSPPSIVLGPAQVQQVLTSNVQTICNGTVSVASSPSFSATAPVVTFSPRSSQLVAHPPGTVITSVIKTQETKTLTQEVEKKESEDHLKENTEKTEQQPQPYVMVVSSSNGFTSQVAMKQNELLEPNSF
Sequence of SPIB (Q01892 whole entry): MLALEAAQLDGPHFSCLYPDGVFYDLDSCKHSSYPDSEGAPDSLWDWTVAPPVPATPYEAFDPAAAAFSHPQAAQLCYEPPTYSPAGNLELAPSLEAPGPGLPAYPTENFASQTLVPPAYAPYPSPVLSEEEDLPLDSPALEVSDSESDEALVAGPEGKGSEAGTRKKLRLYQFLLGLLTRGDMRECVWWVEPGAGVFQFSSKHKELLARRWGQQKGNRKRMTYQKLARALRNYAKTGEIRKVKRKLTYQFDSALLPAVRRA
Sequence of HSF1 (Q00613 whole entry): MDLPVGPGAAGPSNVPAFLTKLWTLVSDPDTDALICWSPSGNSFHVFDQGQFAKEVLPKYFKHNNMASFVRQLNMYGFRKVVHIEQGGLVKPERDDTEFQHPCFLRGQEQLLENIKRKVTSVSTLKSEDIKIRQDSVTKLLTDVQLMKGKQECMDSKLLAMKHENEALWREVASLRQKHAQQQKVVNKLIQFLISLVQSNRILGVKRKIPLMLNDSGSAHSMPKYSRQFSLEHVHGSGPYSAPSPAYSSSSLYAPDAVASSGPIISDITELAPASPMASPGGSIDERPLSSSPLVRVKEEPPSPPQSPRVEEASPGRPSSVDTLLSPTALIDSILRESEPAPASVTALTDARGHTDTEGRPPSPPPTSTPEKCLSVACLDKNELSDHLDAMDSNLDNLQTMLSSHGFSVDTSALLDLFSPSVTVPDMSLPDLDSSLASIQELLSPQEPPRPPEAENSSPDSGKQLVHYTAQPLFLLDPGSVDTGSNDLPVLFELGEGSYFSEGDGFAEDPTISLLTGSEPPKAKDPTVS
Sequence of CRX (O43186 whole entry): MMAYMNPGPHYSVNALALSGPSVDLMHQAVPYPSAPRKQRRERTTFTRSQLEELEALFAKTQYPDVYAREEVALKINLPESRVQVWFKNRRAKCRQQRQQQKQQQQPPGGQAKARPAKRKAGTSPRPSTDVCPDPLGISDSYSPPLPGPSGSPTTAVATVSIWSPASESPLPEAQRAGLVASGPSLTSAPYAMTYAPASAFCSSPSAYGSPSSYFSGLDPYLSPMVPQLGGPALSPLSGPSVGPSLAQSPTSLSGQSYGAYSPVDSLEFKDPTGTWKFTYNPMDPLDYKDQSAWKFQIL
Sequence of ETV5 (P41161 whole entry): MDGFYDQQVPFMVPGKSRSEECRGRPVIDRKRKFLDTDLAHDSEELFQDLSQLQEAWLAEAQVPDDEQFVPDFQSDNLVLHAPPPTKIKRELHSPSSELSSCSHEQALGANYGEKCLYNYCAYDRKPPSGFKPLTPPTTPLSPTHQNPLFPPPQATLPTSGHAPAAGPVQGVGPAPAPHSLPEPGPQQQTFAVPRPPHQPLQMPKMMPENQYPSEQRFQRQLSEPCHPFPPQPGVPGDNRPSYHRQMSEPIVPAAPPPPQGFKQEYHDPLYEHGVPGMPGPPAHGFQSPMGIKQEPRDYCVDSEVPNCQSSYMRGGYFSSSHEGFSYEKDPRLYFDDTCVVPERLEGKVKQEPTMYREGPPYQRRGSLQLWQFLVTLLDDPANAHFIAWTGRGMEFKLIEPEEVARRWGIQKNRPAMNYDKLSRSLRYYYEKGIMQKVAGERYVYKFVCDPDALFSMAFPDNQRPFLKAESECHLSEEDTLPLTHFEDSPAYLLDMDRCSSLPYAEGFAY

With AAAGCC, the binding signal was 1.05 fold enrichment (6-mer frequency, TF over GST control) in the test with FLI1; 1.05 fold enrichment (6-mer frequency, TF over GST control) in the test with ELK1; 1.04 fold enrichment (6-mer frequency, TF over GST control) with GABPA; 1.08 fold enrichment (6-mer frequency, TF over GST control) with ELF1; 1 fold enrichment (6-mer frequency, TF over GST control) with SPIB; 1.03 fold enrichment (6-mer frequency, TF over GST control) in the test with FEV. Further, the binding signal with ETV5 is 1.02 fold enrichment (6-mer frequency, TF over GST control); in the test with HSF1, 1.14 fold enrichment (6-mer frequency, TF over GST control); with SPIC it was 1.14 fold enrichment (6-mer frequency, TF over GST control); with ELK4, 1.02 fold enrichment (6-mer frequency, TF over GST control); in the test with ELF3 it was 1.01 fold enrichment (6-mer frequency, TF over GST control); with CRX, 1.42 fold enrichment (6-mer frequency, TF over GST control). The binding signal with ETV1 was 1.03 fold enrichment (6-mer frequency, TF over GST control).

(Values after publication PMC7862700, “An all-to-all approach to the identification of sequence-specific readers for epigenetic DNA modifications on cytosine”.)
